TEAD-YAP inh – TEAD-YAP interaction inhibition, primary screen, TEAD-YAP interaction inhibitor project, luminescence, HEK-TIYL cells; actives 1.4% (n = 640,000); inhibition, % at 9.12 µM; TEAD-Gal4/YAP UAS-luciferase luminescence; in the data active = inhibition above about 32%
MITF primary – MITF inhibitors, primary screen, biochemical, AlphaScreen, human | Microphthalmia-associated transcription factor (Homo sapiens), O75030 | AlphaScreen MITF homodimerization, bead proximity signal | inhibition, % at 2.6 µM | actives 0.91% (n = 650,000) | AID 1259374, 2018; in the data active = inhibition above about 50%
GPR151 activ – activators of human GPR151, primary screen, cell-based, PathHunter beta-arrestin, luminescence. G-protein coupled receptor 151 (Homo sapiens), Q8TDV0. PathHunter beta-arrestin GPR151 cells. activation, % at 11.2 µM. actives 1% (n = 650,000). AID 1508602, 2020; in the data active = activation above about 4.9%
FBW7 act – FBW7 E3 ligase activators, primary screen, biochemical, AlphaScreen, human. AlphaScreen FBW7–phospho-cyclin E peptide binding, activator screen. normalized activity (activation), % at 26.1 µM. actives 0.13% (n = 650,000). AID 1259310, 2017; in the data active = normalized activity above about 1.9%;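 note: purified mutant Fbw7 with reduced substrate affinity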
Target sequence (Q969H0 whole entry, looked up): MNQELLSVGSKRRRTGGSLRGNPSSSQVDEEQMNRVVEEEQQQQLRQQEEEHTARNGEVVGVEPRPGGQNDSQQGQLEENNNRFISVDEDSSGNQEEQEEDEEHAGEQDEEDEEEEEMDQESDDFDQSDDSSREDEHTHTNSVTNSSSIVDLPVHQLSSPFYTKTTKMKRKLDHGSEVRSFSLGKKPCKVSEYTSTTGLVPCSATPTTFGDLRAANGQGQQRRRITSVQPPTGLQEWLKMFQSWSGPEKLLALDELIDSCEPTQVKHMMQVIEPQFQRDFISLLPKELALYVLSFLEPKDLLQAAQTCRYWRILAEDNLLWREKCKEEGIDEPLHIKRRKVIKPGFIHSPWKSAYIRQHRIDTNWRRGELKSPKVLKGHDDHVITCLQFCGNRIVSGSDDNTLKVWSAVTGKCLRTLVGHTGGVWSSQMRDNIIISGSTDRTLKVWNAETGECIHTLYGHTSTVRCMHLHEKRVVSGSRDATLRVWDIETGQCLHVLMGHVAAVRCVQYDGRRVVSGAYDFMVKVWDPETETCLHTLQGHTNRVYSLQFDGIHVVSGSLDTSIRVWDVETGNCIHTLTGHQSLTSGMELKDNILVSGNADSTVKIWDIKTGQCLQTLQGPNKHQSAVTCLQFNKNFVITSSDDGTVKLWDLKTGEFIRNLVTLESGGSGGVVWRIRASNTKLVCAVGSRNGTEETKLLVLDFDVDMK
GPR151 confirm – GPR151 activators, triplicate retest, confirmation, cell-based, PathHunter beta-arrestin, luminescence | shares compounds with GPR151 activ | 6,700 tested, under 10 active | activation, % at 11.2 µM | GPR151 PathHunter beta-arrestin cells, 90 min; % of EA-reagent control over plate median | AID 1508609, 2020;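 active = mean percent activation across replicates above the confirmation screen cutoff of 4.91%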
GPR119 counter – GPR119 activators in beta-arrestin cells, counter-screen for GPR151 activator project, cell-based, PathHunter beta-arrestin, luminescence, triplicate | shares compounds with GPR151 activ | 90 min; 0 = compound-well median, 100 = enzyme-acceptor control | AID 1508611, 2020 | actives 0.3% (n = 6,700) | activation, % at 11.2 µM;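 active = mean percent activation in the counterscreen above 29.09%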;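 note: counterscreen on off-target GPR119 to flag nonselective hits from the GPR151 activator screen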
Of the large screens only hits and unclear results are named; the others gave an inactive call (follow-up assays come after a bar, where shown). Most compounds without a hit are left out; they make up all but 3.5% or so of the library.

COc1ccc(NC(=O)Nc2c3c(nn2C(C)(C)C)CSC3)cc1	GPR151 activ 5.5 | GPR151 confirm inactive | GPR119 counter inactive
CCN1C(=O)/C(=C/c2cc(C)n(C3CCCC3)c2C)C(=O)NC1=S	GPR151 activ 6.3 | GPR151 confirm inactive | GPR119 counter inactive
CCCc1cc(=O)[nH]c(SCC(=O)N2CCN(c3ccccc3OC)CC2)n1	GPR151 activ 6.7 | GPR151 confirm inactive | GPR119 counter inactive
Cc1ccccc1NC(=S)N(Cc1cccc(Br)c1)CC1CCC(C(=O)O)CC1 (stereo not drawn)	GPR151 activ 7.6 | GPR151 confirm inactive | GPR119 counter inactive
CCC(C(=O)NCCCN1CCOCC1)n1nc(C)n2c(cc3sccc32)c1=O (stereo not drawn)	none
CC(C)(C)c1ccc(C(=O)On2c(-c3ccccc3F)nc3ccccc3c2=O)cc1	GPR151 activ 5.9 | GPR151 confirm inactive | GPR119 counter inactive
Cc1ccc(C)c(OCC(=O)NCCCN(C)C)c1	GPR151 activ 9.1 | GPR151 confirm inactive | GPR119 counter inactive
COc1ccc(C(=O)N/C(=C/c2ccccc2)C(=O)NC(C)C(=O)O)cc1 (stereo not drawn)	GPR151 activ 8.7 | GPR151 confirm inactive | GPR119 counter inactive
CCOc1ccc(OCC)c(NC(=O)CN2CCN(C(C)=O)CC2)c1	GPR151 activ 6.8 | GPR151 confirm inactive | GPR119 counter inactive
CCN(CC)P(=O)(c1nc2ccccc2n1CC)N(CC)CC	GPR151 activ 5.6 | GPR151 confirm inactive | GPR119 counter inactive
CC(=O)c1ccc(NC(=O)CSc2nnc(C3CC3)n2C)cc1	none
CCOC(=O)/C(CS(=O)(=O)c1ccc(Cl)cc1)=N\NC(N)=O	none
COc1ccc(NC(=O)/C(C#N)=C/c2ccc(Br)o2)cc1	none
O=C(CN1C(=O)c2ccc([N+](=O)[O-])cc2C1=O)Nc1ccccc1	none
COCCOC(=O)C1=C(C)Nc2ncnn2C1c1cccc(OC)c1 (stereo not drawn)	GPR151 activ 5.8 | GPR151 confirm inactive | GPR119 counter inactive
Nc1ccc(C(=O)N/N=C2\CCCc3ccccc32)cc1	none
COc1ccccc1C(=O)NCCn1cc(SCC(=O)NCc2ccc(F)cc2)c2ccccc21	none
O=C(Nc1nnc(-c2cccc([N+](=O)[O-])c2)s1)c1cccs1	GPR151 activ 8.6 | GPR151 confirm inactive | GPR119 counter inactive
COc1ccc(/C=N/NC(=O)C2CC(=O)N(c3ccc(Br)cc3)C2)cc1 (stereo not drawn)	none
COCCNC(=O)/C(C#N)=C/C=C/c1ccccc1	GPR151 activ 6.0 | GPR151 confirm inactive | GPR119 counter inactive
O=C(N/C(=C\c1cccc(Br)c1)C(=O)N1CCCCC1)c1ccccc1	none
Nn1c(SCC(=O)Nc2cccc(Br)c2)nnc1-c1ccc(Cl)cc1	none
CCCCCC1C/C(=N/OC(C)=O)C=C(C)C1C(=O)OC (stereo not drawn)	GPR151 activ 7.3 | GPR151 confirm inactive | GPR119 counter inactive
COC(=O)CSc1nnc(C)n1-c1ccc(N(C)C)cc1	GPR151 activ 5.6 | GPR151 confirm inactive | GPR119 counter inactive
N#CC1=C(N)N(c2cccc(Cl)c2)C2=C(C(=O)CCC2)C1c1ccc2c(c1)OCO2 (stereo not drawn)	none
c1ccc2c(-c3cnc4c(NCc5ccncc5)nccn34)cccc2c1	none
CCOC(=O)c1[nH]c(C)c(C(=O)Nc2ccccc2)c1C	none
Cc1cc(OCCNCCO)ccc1C(C)C	none
S=c1nc(Nc2cccnc2)c2ccccc2[nH]1	none
CCn1nc(C)c(CNCc2cn[nH]c2-c2ccc(OC)c(F)c2)c1C	GPR151 activ 5.4 | GPR151 confirm inactive | GPR119 counter inactive
CC(c1ccccc1)C1CC(=O)N(Cc2ccccc2)C1=O (stereo not drawn)	GPR151 activ 22 | GPR151 confirm inactive | GPR119 counter inactive
CCCN(CCC)Cc1c(C(=O)O)nnn1-c1nonc1N	GPR151 activ 6.0 | GPR151 confirm inactive | GPR119 counter inactive
CN(C(=O)CCl)c1nc(-c2ccc(F)cc2)cs1	GPR151 activ 6.1 | GPR151 confirm inactive | GPR119 counter inactive
c1ccc(-c2cc(N3CCCCC3)nc(-c3ccncc3)n2)nc1	GPR151 activ 9.4 | GPR151 confirm inactive | GPR119 counter inactive
CCc1nc(Nc2nc3ccccc3o2)nc2c1CCCC2	none
COCOc1ccc(-c2nc(-c3cccc(F)c3)cnc2N)cc1	none
CCN(CC)S(=O)(=O)c1ccc(OC)c(NS(=O)(=O)c2cccc([N+](=O)[O-])c2)c1	GPR151 activ 6.2 | GPR151 confirm inactive | GPR119 counter inactive
CN1CCN(CCCOc2cc(Cl)ccc2Cl)CC1	none
CC(=O)c1c(C)oc2c(Br)cc(NS(=O)(=O)c3ccc(C)cc3C)cc12	none
CCn1c(CSCc2ccc(F)cc2)nnc1SCC(=O)Nc1nc(C)cs1	none
C/C(=N\N=C(N)N)c1ccc(C2CCCCC2)cc1	none
CCCNC(=O)c1cncc(-c2ccc(C(=O)NC3CC3)cc2)c1	GPR151 activ 5.7 | GPR151 confirm inactive | GPR119 counter inactive
CSCCCNC(=O)CC1C(=O)NCCN1C1Cc2ccccc2C1 (stereo not drawn)	GPR151 activ 4.9 | GPR151 confirm inactive | GPR119 counter inactive
CC(C)(C)c1ccc(OCC(N)=O)c(Br)c1	GPR151 activ 5.9 | GPR151 confirm inactive | GPR119 counter inactive
O=C1N[C@@H](Cc2ccc(Cl)cc2)C(=O)N2CCN(C(=O)c3cc(Cl)cc(Cl)c3)C[C@H]12	GPR151 activ 15 | GPR151 confirm inactive | GPR119 counter inactive
COc1ccc(/C=C2\SC(N3CCN(c4ccccc4)CC3)=NC2=O)c(OC)c1OC	none
COc1ccc(OC)c(-c2c3cc(O)c(=O)cc-3oc3cc(O)c(O)cc23)c1	MITF primary 107, GPR151 activ 5.0 | GPR151 confirm inactive | GPR119 counter inactive
NC1=NC(=O)/C(=C\c2ccc(-c3cccc([N+](=O)[O-])c3)o2)S1	none
Cc1nc2c(c(=O)[nH]1)CN(C(=O)C1(c3cccc(F)c3)CCCC1)CC2	GPR151 activ 6.5 | GPR151 confirm inactive | GPR119 counter inactive
O=C(CCC(=O)OCC(=O)c1ccc(Cl)c(Cl)c1)Nc1ccc(F)cc1	none
